Laboratory results published in PubChem BioAssay.

Experiment: binders from COS7 lysate, DM2A8 probe, primary screen, torsin A project, cell lysate, small-molecule microarray, fluorescence 635/667 (AID 1065)
Conditions: higher = more signal, COS7 lysate expressing mutant human TOR1A

Row | SMILES | composite z-score
1 | O=C1O[C@@H](c2ccccc2)[C@@H](c2ccccc2)N2[C@@H](c3ccc(O)cc3)[C@]3(C(=O)Nc4ccc(C#CC5=CCCCC5)cc43)[C@@H](C(=O)N3CCN(c4ncccn4)CC3)[C@H]12 | 0.892
2 | CC(C)C[C@@H]1NC(=O)[C@H]2C[C@@H](C(=O)NCCCCCC[N+](C)(C)C)[C@@H](c3cccc(OCCO)c3)N2C1=O | 0.121
3 | CCOC(=O)C[C@H]1[C@H](OC(=O)c2ccccc2-c2ccccc2)[C@@H](NC(=O)c2ccc3ccccc3n2)c2cc(OCCCO)ccc2N1C(=O)c1ccc2ccccc2n1 | 0.749
4 | C[C@H]1C2=C3C(CC[C@H]4C(OCc5ccc(F)cc5C(F)(F)F)OC[C@](C)([C@@H]34)N(C(=O)OC(C)(C)C)C2)C(CO)C1CO (stereo not given in full) | -0.249
5 | CCOc1cc(C(O)C2C=CC3C(=O)N(C)C(=O)C3N2N2CCCCC2)ccc1O (stereo not given) | 0.38
6 | C=C(COC)/C(=C/C[C@@H](OC(=O)c1ccncc1)c1cccc(OCCO)c1)c1cnc2ccccc2c1 | 1.99
7 | C=C(CCCC)/C(=C/C[C@@H](OC(C)=O)c1ccc(CO)o1)c1cc(C(=O)OC)ccc1OC | 0.273
8 | CC(C)(C)OC(=O)CC[C@]1(C(=O)NCCN2CCOCC2)N=C(c2ccc(OCCCO)cc2)O[C@H]1c1ccccc1N=[N+]=[N-] | 1.55
9 | Cc1ccc(S[C@]2(C(=O)NCC(F)(F)F)CC(=O)N(Cc3ccccc3)[C@@H]2c2ccc(CO)cc2)cc1 | 0.179
10 | COc1ccc(C#Cc2ccc3c(c2)[C@]2(C(=O)N3)[C@H](C(=O)N3CCc4cc(OC)c(OC)cc4C3)[C@H]3C(=O)O[C@H](c4ccccc4)[C@H](c4ccccc4)N3[C@@H]2c2ccc(O)cc2)cc1 | 0.606
